The source of these data is article PMC7862700, “An all-to-all approach to the identification of sequence-specific readers for epigenetic DNA modifications on cytosine”.

Holding throughout (assay): DAPPL (digital affinity profiling via proximity ligation, sequencing); 10 mM Tris-HCl pH 7.5, 50 mM NaCl, 1 mM DTT, 4% glycerol, room temperature, 30 min; GST-TFs on glutathione beads, 16-mer random dsDNA library, 0.1% formaldehyde crosslink after washing; high values mean tight binding
Experiment [1] addresses T1, FEV (Homo sapiens, UniProt Q99581 1-238).
T1 sequence: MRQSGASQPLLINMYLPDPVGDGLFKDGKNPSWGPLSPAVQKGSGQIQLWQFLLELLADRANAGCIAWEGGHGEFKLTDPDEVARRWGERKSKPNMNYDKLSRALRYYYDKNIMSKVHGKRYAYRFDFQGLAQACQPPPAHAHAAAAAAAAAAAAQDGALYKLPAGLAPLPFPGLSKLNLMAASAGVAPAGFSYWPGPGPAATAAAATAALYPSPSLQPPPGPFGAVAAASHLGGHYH
The conditions noted are these: protein: recombinant; tags: N-terminal GST; dsDNA, one strand shown. The essentials:
(§1)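 In yeast, human transcription factors were expressed with a GST fusion, then pulled down on glutathione beads and given DNA barcodes. Pooled with a tag-only sample, they were exposed to 200 nmole of a 16-mer random double-stranded DNA library (Tris/NaCl/DTT/glycerol buffer, room temperature, 30 min), washed, crosslinked with 0.1% formaldehyde, proximity-ligated using BsaI/T4 ligase for 1 h at 37 °C, PCR-amplified and read on an Illumina NextSeq500. Each hexamer's frequency of reads for a factor, divided by the matching frequency for the tag-only sample, gives the binding signal.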

Experiment [2] concerns the target ETV5 (Homo sapiens, UniProt P41161 1-510). To be noted: protein: recombinant; tags: N-terminal GST; dsDNA, one strand shown. The essentials:
as §1

For experiment [3], the target named is HSF1 (Homo sapiens, UniProt Q00613 1-529). The conditions noted are these: protein: recombinant; tags: N-terminal GST; chain copies: 3; dsDNA, one strand shown. In outline: as §1
Sequence of HSF1 (Q00613 whole entry): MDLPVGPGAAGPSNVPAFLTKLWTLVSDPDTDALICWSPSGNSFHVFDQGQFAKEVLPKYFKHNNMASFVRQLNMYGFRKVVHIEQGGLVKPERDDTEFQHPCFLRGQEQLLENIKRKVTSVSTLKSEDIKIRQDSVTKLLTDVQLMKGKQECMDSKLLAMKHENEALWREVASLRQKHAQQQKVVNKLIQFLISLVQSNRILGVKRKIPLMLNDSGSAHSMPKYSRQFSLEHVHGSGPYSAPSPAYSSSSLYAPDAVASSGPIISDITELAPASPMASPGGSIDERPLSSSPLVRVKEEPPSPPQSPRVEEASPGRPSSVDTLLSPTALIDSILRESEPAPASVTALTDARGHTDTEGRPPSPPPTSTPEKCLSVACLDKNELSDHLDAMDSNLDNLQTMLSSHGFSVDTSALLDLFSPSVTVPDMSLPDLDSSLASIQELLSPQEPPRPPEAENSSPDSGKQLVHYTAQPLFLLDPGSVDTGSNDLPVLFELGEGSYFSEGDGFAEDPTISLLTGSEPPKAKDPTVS
The target of experiment [4] is T2, SPIC (Homo sapiens, UniProt Q8N5J4 1-248).
T2 sequence: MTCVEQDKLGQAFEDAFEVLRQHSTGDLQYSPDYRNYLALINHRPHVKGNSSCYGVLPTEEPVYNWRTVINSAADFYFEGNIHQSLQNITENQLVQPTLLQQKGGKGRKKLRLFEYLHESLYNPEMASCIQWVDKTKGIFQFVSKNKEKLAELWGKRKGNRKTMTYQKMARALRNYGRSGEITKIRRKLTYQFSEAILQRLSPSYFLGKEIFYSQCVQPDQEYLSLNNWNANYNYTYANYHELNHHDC
To be noted: protein: recombinant; tags: N-terminal GST; dsDNA, one strand shown. The essentials: as §1

The target of experiment [5] is ELF4 (Homo sapiens, UniProt Q99607 1-663). The conditions noted are these: protein: recombinant; tags: N-terminal GST; dsDNA, one strand shown. The essentials:
as §1

The target in experiment [6] is T3, ELK4 (Homo sapiens, UniProt P28324-2 1-405).
T3 sequence: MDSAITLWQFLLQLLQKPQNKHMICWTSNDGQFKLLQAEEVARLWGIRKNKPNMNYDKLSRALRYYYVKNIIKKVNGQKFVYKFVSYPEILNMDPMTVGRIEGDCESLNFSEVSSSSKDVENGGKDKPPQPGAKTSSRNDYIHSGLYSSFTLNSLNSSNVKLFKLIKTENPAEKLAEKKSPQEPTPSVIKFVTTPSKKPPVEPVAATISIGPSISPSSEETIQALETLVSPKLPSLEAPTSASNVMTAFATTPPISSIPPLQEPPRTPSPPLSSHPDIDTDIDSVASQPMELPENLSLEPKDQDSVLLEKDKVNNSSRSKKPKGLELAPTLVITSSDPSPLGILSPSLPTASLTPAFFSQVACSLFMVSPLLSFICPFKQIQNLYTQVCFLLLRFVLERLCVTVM
The conditions noted are these: protein: recombinant; tags: N-terminal GST; dsDNA, one strand shown. The essentials: as §1

Experiment [7] deals with T4, ETV2 (Homo sapiens, UniProt O00321 1-342).
T4 sequence: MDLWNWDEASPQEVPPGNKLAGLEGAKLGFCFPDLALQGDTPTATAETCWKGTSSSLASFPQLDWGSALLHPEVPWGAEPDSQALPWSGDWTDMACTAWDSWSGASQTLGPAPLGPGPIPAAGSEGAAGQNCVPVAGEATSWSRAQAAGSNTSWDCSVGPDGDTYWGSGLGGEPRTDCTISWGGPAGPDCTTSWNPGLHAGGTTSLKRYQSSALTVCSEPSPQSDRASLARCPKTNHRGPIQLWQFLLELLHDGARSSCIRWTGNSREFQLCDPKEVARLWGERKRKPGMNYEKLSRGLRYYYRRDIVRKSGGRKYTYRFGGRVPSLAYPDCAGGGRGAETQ
The conditions noted are these: protein: recombinant; tags: N-terminal GST; dsDNA, one strand shown. The essentials: as §1

Experiment [8] deals with T5, ELF3 (Homo sapiens, UniProt P78545 1-371).
T5 sequence: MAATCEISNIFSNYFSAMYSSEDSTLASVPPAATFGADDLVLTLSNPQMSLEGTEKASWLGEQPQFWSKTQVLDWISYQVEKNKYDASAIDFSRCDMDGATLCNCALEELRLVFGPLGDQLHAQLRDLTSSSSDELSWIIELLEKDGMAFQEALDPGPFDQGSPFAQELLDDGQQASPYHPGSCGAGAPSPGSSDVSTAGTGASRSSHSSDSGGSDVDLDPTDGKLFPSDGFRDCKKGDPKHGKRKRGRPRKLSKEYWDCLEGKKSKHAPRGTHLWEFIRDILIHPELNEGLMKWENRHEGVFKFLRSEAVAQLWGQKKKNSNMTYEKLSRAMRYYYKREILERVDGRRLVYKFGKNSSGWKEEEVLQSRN
To be noted: protein: recombinant; tags: N-terminal GST; dsDNA, one strand shown. The essentials:
as §1

The target in experiment [9] is CRX (Homo sapiens, UniProt O43186 1-299). To be noted: protein: recombinant; tags: N-terminal GST; dsDNA, one strand shown. The essentials: as §1
Sequence of CRX (O43186 whole entry): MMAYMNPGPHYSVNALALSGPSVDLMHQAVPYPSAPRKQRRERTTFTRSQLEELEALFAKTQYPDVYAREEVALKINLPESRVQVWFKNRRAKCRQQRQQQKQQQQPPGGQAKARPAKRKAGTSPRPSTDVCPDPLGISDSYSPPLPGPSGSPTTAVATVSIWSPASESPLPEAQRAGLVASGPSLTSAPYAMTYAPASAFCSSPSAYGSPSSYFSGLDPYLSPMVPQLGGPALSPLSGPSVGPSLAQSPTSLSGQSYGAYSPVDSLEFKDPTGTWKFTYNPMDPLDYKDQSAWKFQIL
Experiment [10] addresses ETV1 (Homo sapiens, UniProt P50549 1-477). To be noted: protein: recombinant; tags: N-terminal GST; dsDNA, one strand shown. The essentials:
as §1

The target in experiment [11] is T6, ERF (Homo sapiens, UniProt P50548 1-548).
T6 sequence: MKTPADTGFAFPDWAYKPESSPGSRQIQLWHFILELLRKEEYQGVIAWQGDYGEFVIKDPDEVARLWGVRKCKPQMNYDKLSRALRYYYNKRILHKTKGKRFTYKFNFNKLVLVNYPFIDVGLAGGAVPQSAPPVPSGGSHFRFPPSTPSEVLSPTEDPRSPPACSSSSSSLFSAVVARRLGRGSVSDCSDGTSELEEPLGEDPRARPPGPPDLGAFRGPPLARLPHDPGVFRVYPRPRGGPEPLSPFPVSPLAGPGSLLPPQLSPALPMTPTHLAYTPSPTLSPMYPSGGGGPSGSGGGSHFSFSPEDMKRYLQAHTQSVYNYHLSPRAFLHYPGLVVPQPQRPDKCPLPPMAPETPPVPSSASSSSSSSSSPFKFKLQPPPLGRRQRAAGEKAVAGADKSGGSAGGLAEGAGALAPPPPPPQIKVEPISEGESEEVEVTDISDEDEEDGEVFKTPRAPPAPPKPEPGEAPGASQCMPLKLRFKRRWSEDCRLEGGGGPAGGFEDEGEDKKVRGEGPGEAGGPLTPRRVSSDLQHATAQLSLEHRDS
The conditions noted are these: protein: recombinant; tags: N-terminal GST; dsDNA, one strand shown. In outline: as §1

The target in experiment [12] is T7, ETV3L (Homo sapiens, UniProt Q6ZN32 1-361).
T7 sequence: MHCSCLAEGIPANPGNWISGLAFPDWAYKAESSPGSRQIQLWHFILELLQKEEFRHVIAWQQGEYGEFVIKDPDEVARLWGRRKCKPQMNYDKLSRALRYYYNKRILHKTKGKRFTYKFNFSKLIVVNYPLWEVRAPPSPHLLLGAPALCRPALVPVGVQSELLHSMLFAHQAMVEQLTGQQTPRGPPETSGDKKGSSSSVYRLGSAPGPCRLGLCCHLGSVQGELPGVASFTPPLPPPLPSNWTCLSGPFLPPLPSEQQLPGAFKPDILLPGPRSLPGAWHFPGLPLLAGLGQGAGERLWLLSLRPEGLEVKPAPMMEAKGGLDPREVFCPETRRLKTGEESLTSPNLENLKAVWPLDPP
To be noted: protein: recombinant; tags: N-terminal GST; dsDNA, one strand shown. In outline:
as §1

Experiment [13] concerns the target T8, ETS2 (Homo sapiens, UniProt P15036 1-469).
T8 sequence: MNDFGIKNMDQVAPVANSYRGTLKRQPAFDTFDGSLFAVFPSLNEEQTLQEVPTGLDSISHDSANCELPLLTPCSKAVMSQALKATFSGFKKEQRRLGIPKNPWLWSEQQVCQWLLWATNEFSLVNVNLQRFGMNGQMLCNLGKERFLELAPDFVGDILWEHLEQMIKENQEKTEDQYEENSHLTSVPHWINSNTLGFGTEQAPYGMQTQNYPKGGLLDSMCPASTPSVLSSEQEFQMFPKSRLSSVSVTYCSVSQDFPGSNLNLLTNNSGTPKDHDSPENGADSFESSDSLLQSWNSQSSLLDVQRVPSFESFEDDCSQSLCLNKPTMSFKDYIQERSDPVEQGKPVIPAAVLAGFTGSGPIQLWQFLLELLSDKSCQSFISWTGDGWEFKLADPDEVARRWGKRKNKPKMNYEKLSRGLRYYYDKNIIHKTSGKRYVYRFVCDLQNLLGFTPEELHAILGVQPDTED
The conditions noted are these: protein: recombinant; tags: N-terminal GST; dsDNA, one strand shown. In outline: as §1

In experiment [14] the target is T9, SPDEF (Homo sapiens, UniProt O95238 1-335).
T9 sequence: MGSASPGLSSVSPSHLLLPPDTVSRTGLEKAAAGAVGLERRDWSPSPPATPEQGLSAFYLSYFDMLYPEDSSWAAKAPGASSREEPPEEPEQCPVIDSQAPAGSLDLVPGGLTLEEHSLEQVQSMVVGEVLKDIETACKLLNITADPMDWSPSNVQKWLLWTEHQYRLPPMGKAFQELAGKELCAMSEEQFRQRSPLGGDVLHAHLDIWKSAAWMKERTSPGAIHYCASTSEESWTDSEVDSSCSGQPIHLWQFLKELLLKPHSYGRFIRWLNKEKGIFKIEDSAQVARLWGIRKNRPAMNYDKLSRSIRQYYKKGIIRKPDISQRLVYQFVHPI
The conditions noted are these: protein: recombinant; tags: N-terminal GST; dsDNA, one strand shown. The essentials:
as §1

Experiment [15] concerns the target T10, ETV7 (Homo sapiens, UniProt Q9Y603 1-341).
T10 sequence: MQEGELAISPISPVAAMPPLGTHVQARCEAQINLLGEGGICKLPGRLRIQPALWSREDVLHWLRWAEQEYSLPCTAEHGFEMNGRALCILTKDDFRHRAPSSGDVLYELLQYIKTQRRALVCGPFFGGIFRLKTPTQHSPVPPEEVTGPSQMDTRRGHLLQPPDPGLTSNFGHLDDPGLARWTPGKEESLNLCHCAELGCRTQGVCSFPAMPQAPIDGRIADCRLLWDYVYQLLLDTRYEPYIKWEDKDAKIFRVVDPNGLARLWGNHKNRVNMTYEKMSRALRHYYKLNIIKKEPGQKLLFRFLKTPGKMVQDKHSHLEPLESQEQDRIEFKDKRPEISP
To be noted: protein: recombinant; tags: N-terminal GST; dsDNA, one strand shown. The essentials:
as §1

Experiment [16] concerns the target T11, ELF5 (Homo sapiens, UniProt Q9UKW6-2 1-255).
T11 sequence: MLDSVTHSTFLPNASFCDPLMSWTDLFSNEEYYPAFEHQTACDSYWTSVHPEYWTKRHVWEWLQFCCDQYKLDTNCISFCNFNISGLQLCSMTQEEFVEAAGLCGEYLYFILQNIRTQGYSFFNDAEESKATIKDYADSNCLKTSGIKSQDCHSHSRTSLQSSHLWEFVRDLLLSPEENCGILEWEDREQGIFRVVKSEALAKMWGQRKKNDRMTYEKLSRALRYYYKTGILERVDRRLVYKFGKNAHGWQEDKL
To be noted: protein: recombinant; tags: N-terminal GST; dsDNA, one strand shown. In outline: as §1

Experiment [17] addresses T12, ETV3 (Homo sapiens, UniProt P41162-2 1-143).
T12 sequence: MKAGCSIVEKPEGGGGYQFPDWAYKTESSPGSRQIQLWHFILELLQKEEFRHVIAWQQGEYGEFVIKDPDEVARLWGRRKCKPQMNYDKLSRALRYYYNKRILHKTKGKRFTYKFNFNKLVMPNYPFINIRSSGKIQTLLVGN
The conditions noted are these: protein: recombinant; tags: N-terminal GST; dsDNA, one strand shown. In outline: as §1

Experiment [18] has as its target ETV6 (Homo sapiens, UniProt P41212 1-452). The conditions noted are these: protein: recombinant; tags: N-terminal GST; dsDNA, one strand shown. In outline: as §1

Sequence of ELF4 (Q99607 whole entry): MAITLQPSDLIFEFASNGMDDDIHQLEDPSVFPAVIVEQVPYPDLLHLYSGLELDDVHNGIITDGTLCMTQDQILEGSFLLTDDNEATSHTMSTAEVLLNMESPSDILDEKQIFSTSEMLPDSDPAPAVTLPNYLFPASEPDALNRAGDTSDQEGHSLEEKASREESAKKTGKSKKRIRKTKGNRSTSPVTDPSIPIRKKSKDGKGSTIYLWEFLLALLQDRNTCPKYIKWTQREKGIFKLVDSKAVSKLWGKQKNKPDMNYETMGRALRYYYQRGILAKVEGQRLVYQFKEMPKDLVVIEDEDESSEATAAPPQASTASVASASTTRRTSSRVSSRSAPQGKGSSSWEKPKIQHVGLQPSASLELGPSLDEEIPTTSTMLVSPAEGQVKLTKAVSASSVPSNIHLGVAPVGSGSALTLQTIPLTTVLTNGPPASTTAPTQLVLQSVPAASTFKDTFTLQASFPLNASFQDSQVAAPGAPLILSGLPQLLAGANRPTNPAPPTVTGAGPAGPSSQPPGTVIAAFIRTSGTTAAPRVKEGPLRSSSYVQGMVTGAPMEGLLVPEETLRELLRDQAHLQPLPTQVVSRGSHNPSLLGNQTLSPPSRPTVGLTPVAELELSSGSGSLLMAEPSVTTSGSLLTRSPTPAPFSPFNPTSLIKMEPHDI
Sequence of ETV5 (P41161 whole entry): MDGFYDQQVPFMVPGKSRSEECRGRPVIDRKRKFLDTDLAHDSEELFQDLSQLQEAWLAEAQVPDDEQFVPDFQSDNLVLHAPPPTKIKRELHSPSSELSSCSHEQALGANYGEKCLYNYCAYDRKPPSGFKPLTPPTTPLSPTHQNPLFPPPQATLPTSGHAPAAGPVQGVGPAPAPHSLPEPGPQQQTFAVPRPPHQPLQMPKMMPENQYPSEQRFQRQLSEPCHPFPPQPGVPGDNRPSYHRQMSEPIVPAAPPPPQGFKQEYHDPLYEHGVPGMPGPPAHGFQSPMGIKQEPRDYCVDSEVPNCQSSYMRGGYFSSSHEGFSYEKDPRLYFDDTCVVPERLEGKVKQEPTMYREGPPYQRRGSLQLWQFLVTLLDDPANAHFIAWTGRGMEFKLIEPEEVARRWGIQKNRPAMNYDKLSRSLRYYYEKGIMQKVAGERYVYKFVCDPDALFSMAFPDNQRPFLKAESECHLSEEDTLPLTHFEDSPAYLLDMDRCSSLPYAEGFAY
Sequence of ETV6 (P41212 whole entry): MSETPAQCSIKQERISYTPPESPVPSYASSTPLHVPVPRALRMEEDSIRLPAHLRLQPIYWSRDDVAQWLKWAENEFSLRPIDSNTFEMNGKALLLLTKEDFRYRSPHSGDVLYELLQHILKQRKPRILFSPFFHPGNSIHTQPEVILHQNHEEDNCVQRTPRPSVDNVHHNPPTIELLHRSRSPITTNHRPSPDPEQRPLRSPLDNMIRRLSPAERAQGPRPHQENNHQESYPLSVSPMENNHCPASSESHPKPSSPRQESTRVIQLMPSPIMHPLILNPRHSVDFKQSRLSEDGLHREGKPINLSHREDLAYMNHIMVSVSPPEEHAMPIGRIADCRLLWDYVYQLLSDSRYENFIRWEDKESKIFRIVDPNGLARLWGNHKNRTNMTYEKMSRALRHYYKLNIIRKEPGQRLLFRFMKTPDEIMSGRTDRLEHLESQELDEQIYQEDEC
Sequence of ETV1 (P50549 whole entry): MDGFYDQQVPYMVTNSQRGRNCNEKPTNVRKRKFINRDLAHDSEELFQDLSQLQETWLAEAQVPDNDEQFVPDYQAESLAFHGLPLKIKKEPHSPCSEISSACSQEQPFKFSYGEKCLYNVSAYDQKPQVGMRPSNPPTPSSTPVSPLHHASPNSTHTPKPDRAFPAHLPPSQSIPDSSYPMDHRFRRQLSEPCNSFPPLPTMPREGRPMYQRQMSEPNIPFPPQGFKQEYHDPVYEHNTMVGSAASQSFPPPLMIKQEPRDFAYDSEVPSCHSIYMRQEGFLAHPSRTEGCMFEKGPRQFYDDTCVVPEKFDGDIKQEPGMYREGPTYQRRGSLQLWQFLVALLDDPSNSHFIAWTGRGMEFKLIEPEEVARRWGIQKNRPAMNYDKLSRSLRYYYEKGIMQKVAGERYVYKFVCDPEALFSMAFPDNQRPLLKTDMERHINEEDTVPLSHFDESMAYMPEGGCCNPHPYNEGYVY

Regarding TTTCTA, the binding signal was 1.34 fold enrichment (6-mer frequency, TF over GST control) in experiment [1]; 1.37 fold enrichment (6-mer frequency, TF over GST control) in experiment [2]; 3.01 fold enrichment (6-mer frequency, TF over GST control) in experiment [3]; 1.52 fold enrichment (6-mer frequency, TF over GST control) in experiment [4]; 1.33 fold enrichment (6-mer frequency, TF over GST control) in [5]; 1.34 fold enrichment (6-mer frequency, TF over GST control) in experiment [6]. The binding signal in experiment [7] is 1.27 fold enrichment (6-mer frequency, TF over GST control); in [8] it was 1.36 fold enrichment (6-mer frequency, TF over GST control); in experiment [9], 1.97 fold enrichment (6-mer frequency, TF over GST control); in experiment [10] it was 1.47 fold enrichment (6-mer frequency, TF over GST control); in [11], 1.32 fold enrichment (6-mer frequency, TF over GST control); in [12], 1.3 fold enrichment (6-mer frequency, TF over GST control). For the same sequence, the binding signal in experiment [13] was 1.37 fold enrichment (6-mer frequency, TF over GST control); in experiment [14] it was 1.39 fold enrichment (6-mer frequency, TF over GST control); in experiment [15] it was 1.37 fold enrichment (6-mer frequency, TF over GST control); in experiment [16] it was 1.31 fold enrichment (6-mer frequency, TF over GST control); in experiment [17] it was 1.38 fold enrichment (6-mer frequency, TF over GST control); in experiment [18], 1.25 fold enrichment (6-mer frequency, TF over GST control).
